Shown are actives, neighbours in structure and some others; about 5.4% of the full set was active somewhere.
SMARCA2 act: increases SMARCA2 function in MMTV reporter cells | MG213 cells, MMTV-luciferase reporter, dexamethasone, overnight | activation, % at 9.1 µM | 370,000 compounds, 1% hits; in the data active = activation above about 7.8%
ALR inh: blocks human ALR sulfhydryl oxidase activity; purified ALR, DTT oxidation, H2O2 HRP-luminol luminescence; 290,000 compounds, 3.8% hits; inhibition, % (test concentration not listed); P55789;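 active = mean replicate inhibition above about 79%, with every replicate also reaching it, limit read from the data; inconclusive = only one of the two criteria met; inactive = mean below limit and not every replicate reaching it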
Target sequence (P55789 whole entry, looked up): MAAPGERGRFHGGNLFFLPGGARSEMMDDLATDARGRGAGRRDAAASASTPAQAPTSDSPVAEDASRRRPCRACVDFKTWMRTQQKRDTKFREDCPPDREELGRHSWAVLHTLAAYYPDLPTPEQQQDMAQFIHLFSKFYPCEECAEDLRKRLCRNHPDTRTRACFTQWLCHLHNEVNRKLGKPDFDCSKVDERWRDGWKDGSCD
beta cell repl: induces beta-cell replication in MIN6 cells; MIN6 cells proliferation, ATPlite luminescence, 48 h; cells starved in 0.2% serum; 100% = growth in 10% serum; proliferation, % at 10 µM; 330,000 compounds, 0.29% hits; AID 2380;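 active = compounds whose signal lies at least 3.5 SD above the mean of all wells on their plate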
GASC-1 inh: human JMJD2C demethylase inhibition | 330,000 compounds, 0.069% hits | inhibition, % at 2.35 µM | GST-JMJD2C(1-420) H3K9me3 demethylation, DELFIA europium | AID 2099 | Q9H3R0;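 active = more than half of a compound's replicate wells show inhibition beyond 50%, single wells judged on their own value; inconclusive = some, but no more than half, of replicates pass 50% inhibition; inactive = no replicate passes 50% inhibition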;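 also: signal counts dimethyl H3K9 product captured on neutravidin plate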
Target sequence (Q9H3R0 1-420 limits assumed): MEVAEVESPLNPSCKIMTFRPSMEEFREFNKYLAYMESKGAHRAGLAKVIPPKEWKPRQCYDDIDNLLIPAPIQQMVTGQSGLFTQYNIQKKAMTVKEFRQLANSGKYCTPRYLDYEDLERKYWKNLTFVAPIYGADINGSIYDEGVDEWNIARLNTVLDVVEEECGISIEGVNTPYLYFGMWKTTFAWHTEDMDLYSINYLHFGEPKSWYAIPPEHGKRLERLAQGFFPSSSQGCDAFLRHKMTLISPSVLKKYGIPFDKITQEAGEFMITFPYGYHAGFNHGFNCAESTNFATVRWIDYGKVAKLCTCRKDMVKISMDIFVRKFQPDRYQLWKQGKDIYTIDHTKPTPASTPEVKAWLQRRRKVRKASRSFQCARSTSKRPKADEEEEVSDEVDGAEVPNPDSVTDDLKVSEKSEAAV
PfM18AAP inh: PfM18AAP enzyme inhibition; recombinant PfM18AAP, H-Glu-NHMec fluorogenic cleavage; inhibition, % at 7.35 µM; 290,000 compounds, 1.2% hits; AID 1822;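 active = inhibition above the campaign mean inhibition over all tested compounds plus 3 SD, cut at about 28% in these data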
Granule exo inh: lytic granule exocytosis inhibition; TALL-104 LAMP-1 surface exposure, flow cytometry; cells stimulated with thapsigargin and PMA; inhibition, % at 10 µM; 360,000 compounds, 0.66% hits; AID 651702;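 active = inhibition above about 55%, limit read from the data; inconclusive = no clear call, values can overlap the other calls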
Numbers stand for hits; - = inactive; ? = inconclusive; . = no result given.

SMILES	SMARCA2 act	ALR inh	beta cell repl	GASC-1 inh	PfM18AAP inh	Granule exo inh
N#C/C(=C\c1cccc(Br)c1)C(=O)N1CCCCC1	-	-	-	-	30	-
CSc1nc(O)c(C(c2ccc(O)cc2)c2c(O)nc(SC)[nH]c2=O)c(=O)[nH]1	-	84	-	-	-	-
NS(=O)(=O)c1ccc(NC(=O)/C=C/c2ccco2)cc1	-	95.7	-	-	-	-
CC(C)NC(=O)c1c(O)c2cccc3c2n(c1=O)CCC3	-	-	-	-	-	-
CCCCCCCCN1C(=O)[C@@H](CC(=O)NCc2cccc3ccccc23)C[C@@]2(C(=O)OC)C1=C[C@H](C(C)(C)C)O[C@@H]2C	-	.	.	.	.	.
CN(Cc1ccc(N(C)C)cc1)C(=O)c1cc2ccccc2o1	-	76	-	-	-	-
Cc1ccc(-c2nc3ncccn3c2NC(=O)c2ccccc2)cc1	-	.	.	.	.	.
Nc1c(C(=O)Nc2ccccc2)sc2nc(N3CCOCC3)c3c(c12)CCCC3	-	.	.	.	.	-
Cc1ccc(NC(=O)c2sc3nc(N4CCOCC4)c4c(c3c2N)CCCC4)cc1	-	.	.	.	.	-
COc1ccc(NC2CCCN(C(=O)c3ccccc3N3CCOCC3)C2)cc1OC (configuration not stated)	-	98	-	-	-	-
Cc1cc(O)c(-c2cc(C(=O)NCCc3ccc(S(N)(=O)=O)cc3)[nH]n2)cc1C	-	-	-	-	-	-
Cc1oc(-c2ccccc2F)nc1CS(=O)(=O)CC(=O)NC(C)CCc1ccccc1 (configuration not stated)	-	-	-	-	-	-
Cc1nn(-c2ccccc2)c(C)c1/C=N/n1c(-c2ccccc2Br)n[nH]c1=S	-	96	-	-	-	-
COCCCNC(=O)c1ccc(Cn2c(=O)c3ccccc3n(Cc3ccc(Br)cc3)c2=O)cc1	-	.	.	.	.	.
O=C(O)c1cc(S(=O)(=O)Nc2ccc3oc(=O)sc3c2)ccc1O	-	-	-	-	51	.
O=C(NNC(=S)NC(=O)c1cccc([N+](=O)[O-])c1)c1ccc(Br)cc1	-	96	-	-	-	-
CCNC(=O)NC(=O)C(C)Sc1ccc2c(c1)OCCO2 (configuration not stated)	-	98.2	-	.	-	-
Cc1cccc(C(=O)Nc2nc3ncccn3c2-c2ccccc2)c1	-	.	.	.	.	.
Cc1ccc2oc(=O)c(/C=C(\O)c3ccccc3)nc2c1	-	98	-	-	-	-
CCOc1ccccc1-c1c2cc(O)c(=O)cc-2oc2cc(O)c(O)cc12	.	.	.	.	30	-
CCOc1cc(C(=O)OCC(=O)Nc2ccc(SC(F)F)cc2)cc(OCC)c1OCC	-	-	-	-	-	-
CN(Cc1ccccc1)C(=O)OCc1cn(Cc2ccc(C(F)(F)F)cc2)nn1	-	.	.	.	.	.
Cc1ccc(O)c(O)c1	.	-	-	-	.	.
O=C(NC(=S)Nc1ccccc1[N+](=O)[O-])c1ccco1	-	95	-	-	-	-
CCc1c(C)sc(NC(=O)c2ccoc2C)c1C(N)=O	-	-	-	-	40	-
SMILES	SMARCA2 act	ALR inh	beta cell repl	GASC-1 inh	PfM18AAP inh	Granule exo inh
COc1ccc(OC)c(/C=N/N(C)c2ccccc2)c1	-	99	-	-	-	-
C=C(O[C@H]1[C@H](O)CC=C(C(=O)O)[C@@H]1O)C(=O)O	-	.	.	.	.	.
COc1ccc(NC(=O)CSc2nnc(-c3ccncc3)o2)c(OC)c1	-	-	-	-	.	-
Cc1cccc(CSc2ncnc3ccccc23)c1	-	-	-	-	-	-
CCOc1ccccc1C(=O)Nc1ccc2nc(C)[nH]c(=O)c2c1	-	.	.	.	.	.
CCCc1cc(C(=O)Nc2sc(C)c(C)c2C(=O)OCC)no1	-	.	-	.	34.8	-
O=C(Nc1ccc(C(O)(C(F)(F)F)C(F)(F)F)cc1)c1ccc(Cl)c([N+](=O)[O-])c1	-	-	-	-	-	64
CC(C)c1cc(C(=O)N2CCCC(Nc3ccc(F)cc3)C2)n[nH]1 (configuration not stated)	-	99	-	-	-	-
CCOC(=O)N1CCN(C(=O)CSCC(=O)Nc2nc(-c3ccc4c(c3)OCO4)cs2)CC1	.	99.0	-	.	-	-
CCOC(=O)c1ccc(N=c2scc(C)n2CC)cc1	7.8	-	-	-	-	-
CCOc1ccccc1N1CCN(C(=O)[C@@H]2CCCN2C2=NS(=O)(=O)c3ccccc32)CC1	-	97.1	-	-	.	-
Nc1nonc1N/N=C\c1ccccc1	-	.	-	-	-	-
Cc1ccc(-c2csc(NC(=O)CSc3nc(C)cs3)n2)cc1	-	?	-	-	-	-
Nc1cccc(-c2cc3ccccc3oc2=O)c1	-	99	-	-	-	-
CCC1CCCN1Cn1cnc2c([nH]c3ccc(Cl)cc32)c1=O (configuration not stated)	9.7	-	-	-	-	-
COc1ccc2oc(=O)c(-c3nnc(N)s3)cc2c1	-	-	-	-	-	-
Cc1ccc2oc(=O)c(/C=C(\O)CC(C)C)nc2c1	-	82	-	-	-	-
Cc1cc2n(n1)C(c1sccc1C)Nc1ccccc1-2 (configuration not stated)	-	90.6	-	.	-	-
CSc1ccc(/C=C2\C(=N)N3N=C(CC(=O)N4CCCCC4)SC3=NC2=O)cc1	-	96	-	-	-	-
O=C(NC(=S)N1CCN(c2ccc(F)cc2)CC1)c1cccs1	-	95	-	-	-	-
O=C(O)c1ccc(N/N=C/c2cn(Cc3ccccc3F)c3ccccc23)cc1	-	98	-	-	-	-
COc1ccc(N2CCN(C(=O)CCC(=O)N3Cc4ccccc4Oc4ncccc43)CC2)cc1	-	90.2	-	-	-	-
OC1CCCN(Cc2ccccc2)C1 (configuration not stated)	-	-	-	-	-	-
Oc1ccc(-c2cn3cc(C(F)(F)F)ccc3n2)cc1	-	90	-	-	-	-
Fc1ccc(N2CCN(C(=S)NCC3CCCO3)CC2)cc1 (configuration not stated)	-	99	-	-	-	-
SMILES	SMARCA2 act	ALR inh	beta cell repl	GASC-1 inh	PfM18AAP inh	Granule exo inh
CC[C@@]1(c2ccc(C)cc2)C(=O)N(C(=O)OC)N1C(=O)OC	-	.	.	.	.	.
O=C(O)c1ccccc1NC(=S)NC(=O)c1sc2ccccc2c1Cl	-	-	-	-	-	-
COC(=O)/C(=N/Nc1cccc(C)c1)N1CCCc2ccccc21	-	99	-	-	-	-
Cc1ccc(F)c(C(=O)N2CCCC(C)(C(=O)NS(=O)(=O)C3CC3)C2)c1F (configuration not stated)	.	.	.	.	.	-
Cc1ccc(-c2nc(CSCC(=O)N3CCN(C(=O)c4ccco4)CC3)c(C)o2)cc1	-	99	-	-	-	-
COC(=O)C1CN(CC(C)C)CCS(=O)(=O)N1Cc1ccc(C(F)(F)F)cc1 (configuration not stated)	-	.	.	.	.	.
C/C(CC(=O)Nc1ccc(N(C)C)cc1)=N\NC(=O)c1ccccn1	-	96	-	-	-	-
CCCN(CC1CC1)C(=O)CNc1nnnn1-c1ccccc1	-	.	.	.	.	.
O=C(N[C@H](C(=O)N1CCC[C@H]1C(=O)NCc1ccccc1)C1CCCCC1)c1ccc(Cl)c(Cl)c1	-	.	.	.	.	.

High-throughput results from PubChem BioAssay.
